Results filed as inconclusive are left out. Where a call stands in place of a potency, no number is given. A number with no mark means an inactive call. Active and inactive are the calls of the source. Calls follow the shape of the dose curve; as a rule, active = well fitted inhibition curve with a large enough effect; inconclusive = small, poorly fitted or top-dose-only effect; inactive = flat fitted curve, though single readings scatter.
Tests used:
HEK293 = experiment: Cytotoxic Profiling of Annotated Libraries Using Quantitative High-Throughput Screening (AID 1296008); conditions: Five cell lines viability, CellTiter-Glo ATP luminescence, 48-72 h; max response: stronger effect = lower value; also: potency is read from the fitted curve at half-maximal effect
Summary of the method: (§1)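 Compounds were pin-transferred onto cells and incubated 48 or 72 hr at 37 degree Celsius, 95% humidity. CellTiter-Glo was added, plates sat 10 min at room temperature, then ATP-coupled luminescence was imaged as the viability read-out.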

HaCat = experiment: as above; conditions: Five cell lines viability, CellTiter-Glo ATP luminescence, 48-72 h; max response: stronger effect = lower value
Summary of the method: as §1

KB-3-1 = experiment: as above; conditions: Five cell lines viability, CellTiter-Glo ATP luminescence, 48-72 h; max response: stronger effect = lower value
Summary of the method: as §1

NIH3T3 = experiment: as above; conditions: Five cell lines viability, CellTiter-Glo ATP luminescence, 48-72 h; max response: stronger effect = lower value
Summary of the method: as §1

HEK293T = experiment: qHTS assay to identify novel small-molecules to repurpose for Merkel cell carcinoma treatment (AID 1296009); conditions: MCC and control cell lines, CellTiter-Glo viability, 72 h; series mostly up to 44.8 µM
Summary of the method: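 Cells exposed to NPC (8-point) and MIPE (11-point) compound dilutions for 72 hr at 37 degree celsius; viability read by CellTiter-Glo luminescence, normalized to no-cell and DMSO in-plate controls.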
Also: nearly all actives have a fitted effect of over 60% in size.

SMILES	outcome (HEK293)	max response (HaCat)	outcome (KB-3-1)	outcome (NIH3T3)	Potency (HEK293T)	max response (KB-3-1)	outcome (HEK293T)	max response (NIH3T3)	Potency (HaCat)
O=C(/C=C/c1ccccc1)OCC1=CC[C@@H]2C(C(=O)O)=CO[C@@H](O[C@@H]3O[C@H](CO)[C@@H](O)[C@H](O)[C@H]3O)[C@H]12	inactive	0.992%	inactive	inactive	inactive	–	–	–	–
CC(=O)OC[C@]1(O)[C@H]2[C@H](OC(=O)CC(C)C)OC=C(CO[C@@H]3O[C@H](CO)[C@@H](O)[C@H](O)[C@H]3O)[C@H]2C[C@@H]1O	inactive	-3.61%	inactive	inactive	inactive	–	–	–	–
COC(=O)C12C(=O)C(C)=C(O)C1(C)C(C)=CC1C34CCC(OC3=O)C(C)(C)C4CCC12C (stereo not given)	inactive	1.85%	–	inactive	inactive	6.41%	–	–	–
C[C@@H]1O[C@@H](O[C@H]2[C@H](OC(=O)[C@]34CCC(C)(C)C[C@H]3C3=CCC5[C@@]6(C)CC[C@H](O[C@@H]7O[C@H](CO[C@@H]8OC[C@H](O)[C@H](O)[C@H]8O)[C@@H](O)[C@H](O)[C@H]7O)C(C)(C)C6CC[C@@]5(C)[C@]3(C)C[C@H]4O)OC[C@@H](O)[C@@H]2O)[C@H](O)[C@H](O)[C@H]1O[C@@H]1OC[C@H](O)[C@H](O[C@@H]2OC[C@@H](O)[C@H](O)[C@H]2O)[C@H]1O (stereo not given in full)	inactive	-0.578%	inactive	inactive	–	–	inactive [at 9.27 µM]	–	–
C[C@@H](OC(=O)/C=C/c1ccc(O)cc1)C1=C[C@]2(C=C[C@@H]3C(C(=O)O)=CO[C@@H](O[C@@H]4O[C@H](CO[C@@H]5O[C@H](CO)[C@@H](O)[C@H](O)[C@H]5O)[C@@H](O)[C@H](O)[C@H]4O)[C@@H]32)OC1=O	inactive	4.46%	–	–	inactive	4.2%	–	2.02%	–
CC(/C=C/C1(O)C(C)(C)CC(O)CC1(C)O)OC1OC(CO)C(O)C(O)C1O (stereo not given)	inactive	-8.69%	inactive	inactive	inactive	–	–	–	–
C=C(C)[C@@H](C)[C@H]1O[C@]23C[C@]4(CO2)C(CCC2[C@@]5(C)CC[C@H](O[C@@H]6OC[C@H](O)[C@H](O[C@@H]7O[C@H](CO)[C@@H](O)[C@H](O)[C@H]7O)[C@H]6O[C@@H]6O[C@@H](CO)[C@H](O)[C@H]6O)C(C)(C)C5CC[C@]24C)C3[C@@](C)(O)[C@@H]1OC(C)=O (stereo not given in full)	inactive	-4.68%	–	inactive	–	-3.84%	inactive [at 9.27 µM]	–	–
COC(=O)[C@@]1(C)CC[C@]2(C(=O)O[C@@H]3O[C@H](CO)[C@@H](O)[C@H](O)[C@H]3O)CC[C@]3(C)C(=CCC4[C@@]5(C)CC[C@H](O[C@@H]6O[C@H](C(=O)O)[C@@H](O)[C@H](O)[C@H]6O)C(C)(C)C5CC[C@]43C)[C@@H]2C1 (stereo not given in full)	inactive	-2.02%	–	–	–	-0.321%	inactive [at 9.27 µM]	2.66%	–
Cc1cc(N2CCCCC2)nc2ccccc12	inactive	-14.3%	inactive	inactive	inactive	–	–	–	–
COC(=O)C1(Cc2ccc(O)cc2)OC(=O)C(OC)=C1c1ccc(O)cc1 (stereo not given)	inactive	-3.39%	inactive	inactive	inactive	–	–	–	–
COc1c(C(CC(C)C)OC(C)=O)ccc(Oc2c(O)cc(C)cc2/C=C/C(C)=O)c1C(=O)O (stereo not given)	inactive	-7.86%	–	–	inactive	3.96%	–	-18.3%	–
C=CCc1ccc(O[C@@H]2O[C@H](CO[C@@H]3O[C@@H](C)[C@H](O)[C@@H](O)[C@H]3O)[C@@H](O)[C@H](O)[C@H]2O)cc1	inactive	4.55%	–	inactive	inactive	2.9%	–	–	–
COc1cc(/C=C/C(=O)OC2CC(OC(C)=O)C(OC(C)=O)C3C2CCC2C(=O)OC(c4ccoc4)CC23C)ccc1O[C@@H]1O[C@H](CO)[C@@H](O)[C@H](O)[C@H]1O (stereo not given in full)	inactive	–	–	–	inactive	-0.283%	–	-18.6%	6.11 µM (active)
C/C(=C\CCC(C(=O)O)C1CCC2(C)C3=C(CCC12C)C1(C)CCC(=O)C(C)(C)C1CC3)C(=O)O (stereo not given)	inactive	0.998%	inactive	inactive	inactive	–	–	–	–
COc1cc([C@@H]2Oc3c(OC)cc(CCCO)cc3[C@@H]2CO[C@@H]2O[C@H](CO)[C@@H](O)[C@H](O)[C@H]2O)ccc1O	inactive	-11.2%	–	inactive	inactive	9.39%	–	–	–
O=c1c2ccccc2nc2n1CCC2O (stereo not given)	inactive	4.07%	inactive	–	inactive	–	–	2.87%	–
COC1CC(=O)C23C(=O)NC(CC(C)C)C2C(C)C(C)=CC3/C=C(\C)CCC1O (stereo not given)	inactive	-17.4%	–	–	inactive	0.905%	–	-0.706%	–
CCN(c1cc(C#CCN2CCOCC2)cc(C(=O)NCc2c(C)cc(C)[nH]c2=O)c1C)C1CCC(N(C)CCOC)CC1 (stereo not given)	inactive	-3.84%	inactive	inactive	inactive	–	–	–	–
C=C1CCC2C(C)(COC3OC(COC(=O)CC(=O)O)C(O)C(O)C3O)CCCC2(C)C1CCC1=CCOC1=O (stereo not given)	inactive	-2.95%	inactive	inactive	inactive	–	–	–	–

SMILES	outcome (HEK293)	max response (HaCat)	outcome (KB-3-1)	outcome (NIH3T3)	Potency (HEK293T)	max response (KB-3-1)	outcome (HEK293T)	max response (NIH3T3)	Potency (HaCat)
COC1=CC(=O)O[C@@H](/C=C/c2ccccc2)[C@@H]1O	inactive	4.5%	inactive	inactive	inactive	–	–	–	–
CC1NC(=O)C(Cc2c[nH]c3ccccc23)NC1=O (stereo not given)	inactive	2.4%	–	–	inactive	6.79%	–	2.54%	–
C[C@@H]1CC[C@]2(C)C3(C)CC[C@@]2(OC3=O)[C@@]12C[C@H](c1ccoc1)OC2=O	inactive	-0.0916%	–	–	inactive	-4.36%	–	-0.649%	–
C[C@@H]1O[C@@H](O[C@H]2[C@H](OC(=O)C34CCC(C)(C)CC3C3=CCC5C6(C)CC(O)C(O[C@@H]7O[C@H](CO)[C@@H](O)[C@H](O)[C@H]7O)C(C)(C(=O)O)C6CCC5(C)C3(CO)CC4)O[C@H](C)[C@H](O)[C@@H]2O)[C@H](O)[C@H](O)[C@H]1O[C@@H]1OC[C@@H](O)[C@H](O)[C@H]1O (stereo not given in full)	inactive	3.66%	inactive	–	–	–	inactive [at 9.27 µM]	2.3%	–
CNC(=O)c1ccc2cc([C@@]3(O)CCn4cncc43)ccc2c1	inactive	4.91%	inactive	inactive	inactive	–	–	–	–
CCn1cc(C2=NOC(C(=O)Nc3c(C)n(C)n(-c4ccccc4)c3=O)C2)c(C)n1 (stereo not given)	inactive	-4.53%	inactive	–	inactive	–	–	2.09%	–
COC12CC3C(C(C)C1=CC(=O)O2)C(O)C(OC(C)=O)C1C(C)(C)C(OC(C)=O)CCC31C (stereo not given)	inactive	-18.1%	inactive	inactive	inactive	–	–	–	–
CC1CCC2(C)C(CC(O)C(O)C23CO3)C1(C)CCC1=CC(O)OC1=O (stereo not given)	inactive	0.263%	–	–	inactive	-2.97%	–	-4.84%	–
C=CCc1ccc(O[C@@H]2O[C@H](CO[C@@H]3O[C@H](CO)[C@@H](O)[C@H](O)[C@H]3O)[C@@H](O)[C@H](O)[C@H]2O)c(O)c1	inactive	-10.9%	–	inactive	inactive	-2.46%	–	–	–
C=CC(C)(O)CC/C=C(\C)C(=O)OCC1OC(OC2CCC3(C)C(CCC4(C)C3CC=C3C5CC(C)(C)C(O)CC5(C(=O)O)CCC34C)C2(C)C)C(O)C(OC2OC(CO)C(O)C(OC3OC(CO)C(O)C(OC4OC(COC5OC(CO)C(O)C(O)C5O)C(O)C(O)C4O)C3O)C2O)C1O (stereo not given)	inactive	2.14%	inactive	inactive	–	–	inactive [at 9.27 µM]	–	–
Cc1cc(C)c(S(=O)(=O)N(Cc2ccc(-c3cccc(S(C)(=O)=O)c3)cc2)Cc2ccc(C(F)(F)F)o2)c(C)c1	inactive	2.94%	–	inactive	inactive	-6.43%	–	–	–
O=C1NCc2nc3ccccc3c(=O)n2C1Cc1c[nH]c2ccccc12 (stereo not given)	inactive	1.57%	–	inactive	inactive	3.31%	–	–	–
CC(=O)O[C@@]1(C)C[C@@H](O)[C@]2(O)C=CO[C@@H](O[C@@H]3O[C@H](CO)[C@@H](O)[C@H](O)[C@H]3O)[C@@H]21	inactive	3.46%	inactive	inactive	inactive	–	–	–	–
CC(C)C1=CC2=CCC3[C@](C)(CCC[C@@]3(C)C(=O)O)C2CC1=O (stereo not given in full)	inactive	1.19%	–	inactive	inactive	8.65%	–	–	–
CC1=C(CC(=O)O)c2cc(F)ccc2C1=Cc1ccc(S(C)(=O)=O)cc1	inactive	-6.44%	inactive	–	inactive	–	–	4%	–
COC1=CC(=O)O[C@@H](CCc2ccccc2)[C@@H]1O	inactive	-13%	–	–	inactive	5.84%	–	3.13%	–
CC1(C)CC[C@]2(C(=O)O)CC[C@]3(C)C(=CCC4[C@@]5(C)CC[C@H](O[C@@H]6O[C@H](C(=O)O)[C@@H](O)[C@H](O)[C@H]6O)C(C)(CO)C5CC[C@]43C)C2C1 (stereo not given in full)	inactive	-0.619%	inactive	–	inactive	–	–	-4.92%	–
Cc1ccc(Sc2cncc3sc(C(N)=O)cc23)cc1	inactive	-4.86%	inactive	inactive	inactive	–	–	–	–
CC1(C)CCC2(C(=O)OC3OC(COC4OC(CO)C(O)C(O)C4O)C(O)C(O)C3O)CCC3(C)C(=CCC4C5(C)CCC(O)C(C)(C(=O)O)C5CCC43C)C2C1O (stereo not given)	inactive	2.41%	inactive	–	–	–	inactive [at 9.27 µM]	4.9%	–

— PubChem BioAssay (NCATS)
